Data on 67 compounds can be found in PubChem BioAssay AID1825 (The Scripps Research Institute Molecular Screening Center, 2009).

Broadly, the inhibition is the change of the read-out against control, counted positive when it falls.

Hit rate of the full screen: of about 290,000 compounds, about 2,300 (0.79%) were called active. The sample holds actives, similar compounds and a random draw of the others, so the mix is not that of the screen. No stated cut-off is given here; in the data, active means inhibition above about 22%; inactive means the rest.

The test can be described thus: cytotoxicity in IEC-6 intestinal epithelial cells, primary screen, cytotoxicity control for KLF5 inhibitor project, cell-based, luminescence (AID 1825).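 Further: 0% = plate median of test compound wells and 100% = cytotoxic reference compound wells.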 The settings on record: IEC-6 cytotoxicity, luminescence viability; at 5 µM; hits give high values.
Regarding `COC1=C(N2CCOCC2)C(=O)c2ccccc2C1=O`, the inhibition was -1.6% (inactive).
With `CCOC(=O)C(C(=O)OCC)C(C#N)c1ccccc1` (configuration not stated), the inhibition is 3.7% (inactive).
For the compound `Cc1cccc(NS(=O)(=O)c2ccc(-c3cnc(C4CC4)o3)cc2)c1`, the inhibition was 77.2% (active).
For `O=C(CSc1nnc2ccc(-c3ccncc3)nn12)N1CCCCC1` the value was -4.1% (inactive).
Then `CCOC(=O)c1cnc(-n2nc(C)cc2C)nc1Nc1cccc(C(C)=O)c1`, with 1.3% (inactive).
For `CSCc1nnc(NC(=O)c2ccc(S(=O)(=O)N3CCCCC3C)cc2)o1` (configuration not stated), the inhibition was -0.9% (inactive).
Then `CC(=O)NCCc1ccc(S(=O)(=O)Nc2ccc(C)c(S(=O)(=O)N3CCOCC3)c2)cc1`, with 2.5% (inactive).
Then `Cc1cccc(NC(=O)c2ccc(S(=O)(=O)N(C)CC3CCCO3)cc2)c1C` (configuration not stated), with -2.6% (inactive).
For `Cc1ccc(OCC(=O)Nc2ccc(N3CCN(C(=O)c4ccco4)CC3)cc2)c(C)c1` the value was -14.8% (inactive); for `CN(C)c1nc(=Nc2cccc(Cl)c2)ss1`, 56.2% (active).
Turning to `CCc1ccc2[nH]c(=O)c(Cc3ccccc3)c(O)c2c1`, the inhibition was -0.4% (inactive).
With `CCC(Cc1ccccc1)NS(=O)(=O)c1ccc2c(c1)NC(=O)CS2` (configuration not stated), the inhibition is 2.9% (inactive).
For `CC(=O)NCC(=O)NC1CCCc2c1cnn2-c1ccccc1F` (configuration not stated) the value was -1.9% (inactive).
For `O=C(CNC(=O)c1cccs1)N/N=C/c1cccc(Br)c1` the value was -5.3% (inactive); for `COc1ccccc1CNC(=O)C1CCN(S(=O)(=O)c2ccc3c(c2)CC(C)N3C(=O)C2CC2)CC1` (configuration not stated), 3.9% (inactive); for `Cc1cc(C(=O)OCC(=O)NCc2ccco2)c(C)n1-c1ccccc1`, 33.2% (active).
Then `O=C(Cc1ccc(-c2ccccc2)cc1)NC(c1ccccc1)c1ccccc1`, with -1.8% (inactive); and `CCOc1cc(C)c(S(=O)(=O)NCc2ccccn2)cc1C`, with 4.3% (inactive).
Turning to `COc1ccc(S(=O)(=O)N(CC(=O)N/N=C/c2ccccc2C(=O)O)c2ccccc2OC)cc1`, the inhibition was 2.9% (inactive).
For `COc1ccc(C(=O)Nc2ccc(N3CCC(C)CC3)cc2)cc1Br` the value was -5.3% (inactive); for `O=C(c1n[nH]c2c1CCC2)N1CCCC(Nc2cccc(F)c2)C1` (configuration not stated), -8.3% (inactive); for `Cn1cccc1/C=N/NC(=O)c1ccc(OC(F)(F)C(F)F)cc1`, 2.6% (inactive).
For `CCn1c(C)nc2c1C(=O)c1ccccc1C2=O` the value was 22.2% (active).
Then `CCOc1ccc(Cn2nnc(C(=O)NCc3ccccc3)c2N)cc1`, with 4.7% (inactive); and `CNC[C@H](CC1CCCCC1)NC[C@H](NCCC1CCCC1)[C@H](C)O`, with 36.1% (active).
Take `COc1ccc(-c2csc(NC3OC(=O)c4ccccc43)n2)cc1` (configuration not stated): the inhibition is 18.7% (inactive).
Then `Cc1ccc(S(=O)(=O)CC(=O)Nc2nnc(C)s2)cc1`, with -1.2% (inactive); and `Cc1ccc(-n2c(SCC(=O)Nc3ncc(Cl)cc3Cl)nc3ccccc32)cc1`, with 61.4% (active); and `COC(=O)CSc1nnc(NC(=O)CCc2ccccc2)s1`, with 8.2% (inactive).
Then `Cn1c(=O)oc2cc(S(=O)(=O)NCCC(=O)NCc3ccccc3Cl)ccc21`, with 0.7% (inactive); and `CCCc1nc(NCc2ccc3c(c2)OCO3)c2nnn(Cc3ccccc3Cl)c2n1`, with 0.3% (inactive).
For `O=C(CSc1ncn[nH]1)N/N=C/c1ccc(F)cc1` the value was 2.8% (inactive).
Take `O=C(OCc1ccc(-c2ccccc2)cc1)c1cccc(O)c1`: the inhibition is -3.8% (inactive).
For `CCCC1=Nc2cc(C(=O)NCCN3CCCC3)ccc2Sc2ccccc21` the value was -2.7% (inactive).
For `CCSc1nnc(-c2cc3c(s2)-c2ccccc2CC3)o1` the value was 5.3% (inactive); for `C=Cc1ccc(C(=O)N2CCCC(CCC(=O)N3CCN(c4ccccn4)CC3)C2)cc1` (configuration not stated), -8.1% (inactive).
For `Cc1nn(CC(=O)N2CCCCC2)c(=O)c2nn(-c3ccccc3)c(C)c12` the value was -5.3% (inactive).
As for `Cc1nn(C(C)C(=O)NCCC2=CCCCC2)c(=O)c2nn(-c3ccccc3)c(C)c12` (configuration not stated), the inhibition was -2.9% (inactive).
Then `COc1ccccc1CCNS(=O)(=O)c1cn(C)nc1C`, with -1.7% (inactive).
For `CC(C)OC(=O)CN1C(=O)C(=O)c2ccccc21` the value was 24.8% (active).
Then `COc1ccccc1NC(=O)C1=C(C)NC(=O)NC1c1ccc(C)s1` (configuration not stated), with -4.5% (inactive); and `Cc1cc(C(=O)CCl)c(C)n1CC1COc2ccccc2O1` (configuration not stated), with -0.4% (inactive); and `CC1CN(C(=S)Nc2ccccc2F)CC(C)O1` (configuration not stated), with 1.8% (inactive).
In the case of `CC(=O)NC(Cc1c[nH]c2ccccc12)C(=O)NCCc1ccccc1` (configuration not stated), the inhibition is -0.3% (inactive).
For `CCN(CC(=O)NCCCN1CCOCC1)S(=O)(=O)c1cc(Cl)ccc1Cl` the value was 0.6% (inactive); for `CC(=O)NC1=NN(C(C)=O)C(C)(c2ccc(C)cc2)S1` (configuration not stated), -3.8% (inactive).
Then `Cn1cccc1/C=N/NC(=O)CNc1cccc2ccccc12`, with 47.6% (active); and `CCOCCCNc1nc(-c2ccccc2)nc2ccccc12`, with -4% (inactive).
Then `Fc1cccc(CSc2nnc3ccc(-c4ccncc4)nn23)c1`, with -4% (inactive).
As for `O=C(Nc1cccc(NC(=O)c2ccccc2[N+](=O)[O-])c1)c1ccccc1Cl`, the inhibition was 8% (inactive).
For `CCOc1ccccc1CNS(=O)(=O)c1cc(-c2cc(C)no2)ccc1C` the value was 2.7% (inactive); for `CSc1nnc(NC(=O)c2nc(S(=O)(=O)Cc3ccc(C)cc3)ncc2Cl)s1`, 55% (active); for `Cc1cc(C(C)(C)C)n2nc(C)c(-c3ccccc3)c2n1`, 0.2% (inactive).
For `COc1ccc(C2=NOC(C(=O)NCc3ccco3)C2)cc1OC` (configuration not stated) the value was 43.3% (active); for `COc1ccc(C(=O)Nc2ccc(NC(=O)C(C)C)nc2)cc1`, -0.5% (inactive); for `CCOc1ccc2nc(Nc3nc4ccc(NC(C)=O)cc4s3)sc2c1`, -2.2% (inactive).
For `Cc1ccc(-c2cc(=O)c3ccc(F)cc3[nH]2)cc1` the value was -6.3% (inactive); for `Cc1cc(C)n2nc(CNS(=O)(=O)c3c(F)c(F)c(F)c(F)c3F)nc2n1`, 31.5% (active); for `CC(C)(C)c1cc2cccnc2n1Cc1cccc(F)c1`, -9.9% (inactive).
`CN(c1ccccc1)S(=O)(=O)c1ccc(Cl)c(C(=O)OCC(=O)NCc2ccco2)c1`: the inhibition was -4.1% (inactive).
For `Cc1[nH]c2ccc(C(=O)N3CCN(C)CC3)cc2c1C` the value was 0.4% (inactive); for `COc1cccc(NC(=O)CN(C)C(=O)c2ccccc2CCc2ccccc2)c1`, -3.1% (inactive); for `COc1ccc(NC(=O)c2cccc(Cl)c2)c[n+]1[O-]`, 2.7% (inactive).
Then `CCCCCCCCn1c2c(c(=N)c3c1CCC3)CCCC2`, with 47.1% (active); and `Cn1c(=O)[nH]c(=O)c2c1nc(N1CCN(C(c3ccccc3)c3ccccc3)CC1)n2CCO`, with -7.4% (inactive); and `O=C(c1cc2ccccc2s1)N1CCN(c2ccccn2)CC1`, with 3.8% (inactive).
Then `Cc1c(/C=N\NC(=O)c2cc3ccccc3o2)c2ccccc2n1C`, with 43.7% (active).
